According to PubChem BioAssay AID588790 (National Center for Advancing Translational Sciences (NCATS), 2011):
In all, about 1,200 compounds went through this assay and about 85 (7%) were called active. Calls follow the shape of the full dose curve. The list comes from a sample in which actives are over-represented; it also holds similar structures and randomly drawn compounds. Entries that show only a call come without a potency.

Biological target: Beta-2 adrenergic receptor (Homo sapiens) (UniProt P07550)
Assay: qHTS assay of beta-arrestin-biased ligands of beta2-adrenergic receptor: Hit Validation with GloSensor
Settings: W9-Glo22F cells, GloSensor cAMP luminescence, beta2AR agonism; activation: at 46.1 µM (top of the series)
Summary of the method: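 W9-Glo22F cells plated and incubated overnight at 37 deg C, 5% CO2, then compounds pinned in. GloSensor reagent added, 10 min at room temperature, luminescence read.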
Potency is read from the fitted curve at half-maximal effect.

Beta-2 adrenergic receptor (Homo sapiens), sequence (P07550 whole entry, looked up): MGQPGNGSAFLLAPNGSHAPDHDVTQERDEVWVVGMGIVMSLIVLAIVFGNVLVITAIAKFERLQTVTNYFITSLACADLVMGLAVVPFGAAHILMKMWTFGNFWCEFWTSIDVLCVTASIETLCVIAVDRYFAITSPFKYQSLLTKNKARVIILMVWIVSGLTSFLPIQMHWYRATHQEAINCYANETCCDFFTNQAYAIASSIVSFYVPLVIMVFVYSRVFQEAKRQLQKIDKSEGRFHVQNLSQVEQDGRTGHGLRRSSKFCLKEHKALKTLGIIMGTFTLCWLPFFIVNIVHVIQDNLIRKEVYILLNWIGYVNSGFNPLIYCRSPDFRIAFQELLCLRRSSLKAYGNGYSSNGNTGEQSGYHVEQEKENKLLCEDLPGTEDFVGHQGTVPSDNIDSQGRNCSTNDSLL

Compound	Potency
C/C(CC(C)(C)C1CCCCC1)=N\NC(N)=S	inactive
C=CCNC(=S)Nc1cc(C)ccn1	inactive
NS(=O)(=O)c1ccc(CCNC(=O)CSc2ccc(Cl)cc2)cc1	inactive
COc1ccc(NC(=S)NC(=O)c2ccc3c(c2)OCCO3)cc1	inactive
Cc1ccc(NC(=S)N2CCn3cccc3C2c2cccnc2)cc1 (configuration not stated)	inactive
O=C(/C=C/c1ccc(F)cc1)NC(=S)N1CCN(Cc2ccccc2)CC1	inactive
COc1c(O)cc(O)c2c(=O)cc(-c3ccccc3)oc12	inactive
O=C(NCCN1CCOCC1)c1ccccc1Cl	20.6 µM (active)
COc1cccc(C2CC3(CC(C)(C)NC(=S)N3)Oc3cc(O)ccc32)c1 (configuration not stated)	inactive
C[C@H](NC(=O)c1ccccc1)C(=O)Nc1nc(-c2ccccn2)cs1	inactive
COc1cc(/C=C2\SC(=N)N(c3ccc4c(c3)OCO4)C2=O)cc(OC)c1O	20.6 µM (active)
C=C(C)c1cccc(C(C)(C)NC(=O)NC2CCN(Cc3ccccc3)CC2)c1	inactive
COc1ccc(NC(=S)N2CCc3ccccc3C2)cc1	inactive
COc1cnc(-c2ccccn2)nc1Sc1ccccc1Cl	inactive
CC(=O)c1cccc(CN2CCN(CCC(C)C)C(CCO)C2)c1 (configuration not stated)	inactive
Cc1ccc(NC(=S)NC(NC(=O)c2ccco2)C(Cl)(Cl)Cl)cc1 (configuration not stated)	inactive
CCOC(=O)NC(=S)Nc1ccc(C(C)(C)C)cc1	inactive
COc1cc2c(cc1OC)C(c1cc3ccccc3oc1=O)=NC(C)(C)C2	23.1 µM (active)
S=c1nc2ccccc2c2nc(-c3ccccc3)[nH]n12	18.4 µM (active)
COc1cccc(/C=N/Nc2ncc(C(F)(F)F)cc2Cl)c1O	25.9 µM (active)
CCNC(=S)N/N=C/c1ccco1	inactive
O=C(COc1ccc2ccccc2c1)Nc1ccc(Br)cc1C(=O)O	inactive

Compound	Potency
COC(=O)C1=C(C)N(Cc2ccc(C)cc2)C(=O)/C1=C\c1ccc(O)c(OC)c1	inactive
O=[N+]([O-])c1ccc(O)c2ncccc12	inactive
NC(=S)N/N=C1\CCOc2ccc(F)cc21	inactive
COc1ccc(NS(=O)(=O)c2ccc3oc(SC4CCOC4=O)nc3c2)cc1 (configuration not stated)	inactive
CCCN=C1N(CC)C[C@@H]2[C@@H]3C(=O)N(C)C(=O)[C@@H]3[C@](CC)(C(=O)OC)N12	inactive
O=[N+]([O-])c1cc([N+](=O)[O-])c2cc3ccccc3nc2c1	inactive
COc1ccccc1NS(=O)(=O)c1cc(NC(=O)CNC(=O)c2ccc(C)s2)ccc1Cl	inactive
COc1ccccc1NS(=O)(=O)c1ccc(NC(=O)Cc2cccs2)cc1	32.6 µM (active)
O=C1c2ccccc2[C@@H]2C[C@@H](O)[C@H](Nc3cccc4ccccc34)CCN12	inactive
CCC(NC(C)C)C(O)c1ccc(O)c2[nH]c(=O)ccc12 (configuration not stated)	0.0058 µM (active)
O=c1c2cn[nH]c2nc(SCc2ccccc2F)n1-c1ccc(Br)cc1	inactive
O=C(Nc1ccc(Nc2ccccc2)cc1)c1cc([N+](=O)[O-])ccc1Cl	inactive
Cn1c(CNC(=O)c2ccccc2F)nnc1SCC(=O)c1ccccc1	inactive
Cc1cc(C)nc(-n2nc(C)cc2NC(=O)CN2CCC(C)CC2)n1	29.1 µM (active)
CCCC1(C(=O)OCC)NC(c2ccc(OC)cc2OC)C2C(=O)N(c3ccc4c(c3)OCCO4)C(=O)C21 (configuration not stated)	inactive
C[C@@H](NC(=O)c1coc(=O)c(Br)c1)c1ccccc1	inactive
C=CCn1c(CSc2nc3ccccc3s2)n[nH]c1=S	25.9 µM (active)
CC1CCC(NC(=O)c2ccc(S(C)(=O)=O)cc2)CC1 (configuration not stated)	29.1 µM (active)
Nc1c(Cl)ncnc1N/N=C/c1ccc2ccccc2n1	inactive
C[C@H](C(=O)CC(=O)OC(C)(C)C)[C@H](O)c1ccccc1	inactive
Cc1ccc(N=C2NC(=O)/C(=C/C=C/c3ccco3)S2)cc1	inactive
O=C1NC2(C=Cc3c(ccc4ccccc34)O2)Oc2ccccc21 (configuration not stated)	inactive

Compound	Potency
Fc1ccccc1/C=N/Nc1ncnc2ccccc12	inactive
Cc1ccc(/C=C2/C(=O)N(c3ccccc3)C(=S)N2C)o1	inactive
Fc1ccccc1/C=N/n1cc(-c2ccccc2)[nH]c1=S	inactive
CC(C)C(=O)COc1c2occc2cc2ccc(=O)oc12	13 µM (active)
S=C(Nc1nc2c(s1)CCCC2)NC1CC1	inactive
C=CCNC(=S)N/N=C(\C)c1cccc(NC(C)=O)c1	23.1 µM (active)
CCCCC(=O)N1CCCC(c2nc(-c3cccc(OC)c3)no2)C1 (configuration not stated)	inactive
O=C(NC(=S)N1CCCCCC1)c1ccccc1Cl	inactive
NC(=S)N=Nc1c(O)n(CCCl)c2ccccc12	25.9 µM (active)
COc1ccc(OCCCC(=O)Nc2nc(-c3ccccn3)cs2)cc1	inactive
COCCNC(=S)N/N=C(\C)c1ccc(Cl)c(Cl)c1Cl	inactive
CN(C(=O)CSc1ccncc1)C1CCCN(Cc2ccccc2F)C1 (configuration not stated)	inactive
Clc1ccc(OCc2nc(-c3ccccn3)n[nH]2)cc1	inactive
Cc1[nH]c2ccccc2c1C(=O)C(C)OC(=O)c1ccc(NC(=O)CC#N)cc1 (configuration not stated)	inactive
CC(C)C(=O)N1CCC2(CC1)Oc1ccc(Cl)cc1C(=O)C21CC(c2ccccc2)=NO1 (configuration not stated)	inactive
O=C1C=CC(O)(c2cc(=O)c3c(O)cc(O)cc3o2)C=C1	inactive
Cc1ccc(/C(=N/Nc2ncnc3ccccc23)C(=O)O)cc1	inactive
O=C(C[C@H]1C[C@H](C(=O)N2CCCCC2)[C@@]2(CCc3ccccc3)c3[nH]c4cc(-c5ccco5)ccc4c3CCN2C1=O)NCCC1=CCCCC1	inactive
CC1(C)C/C(=N\NC(=S)Nc2ccccc2F)c2cc(O)ccc2O1	inactive
O=C(NCC1CCCO1)c1ccc(CS(=O)(=O)c2ccc(Br)cc2)o1 (configuration not stated)	inactive
C#CCn1c(=NC(=O)CSC(C)=O)sc2cc(F)ccc21	inactive
FC(F)(F)c1cc(Nc2ccccc2)nc(-c2ccccn2)n1	18.4 µM (active)

Compound	Potency
O=C(O)C12CC3CC(C1)CC(n1ncc(N4CCN(c5ccccc5)CC4)c(Cl)c1=O)(C3)C2	inactive
Oc1ccc(NCc2ccc(OCc3ccccc3)cc2)cc1	inactive
CCN(CC)C(=O)CN(c1cccc(OC)c1)S(=O)(=O)c1ccc(C)cc1	inactive
CO/C=C\C=C/c1nnn(-c2ccc(Cl)cc2)n1	inactive
O=C(Nc1ccccc1)N1CCCC(c2nc(-c3cccs3)no2)C1 (configuration not stated)	inactive
Cc1cccc(NC(=S)N/N=C/c2cccc([N+](=O)[O-])c2)c1	inactive
O=C(/C=C/c1ccccc1)Oc1cccc2cccnc12	inactive
O=C(Oc1cccc2cccnc12)c1ccc2c(c1)OCCO2	inactive
C[C@H](CO)N1C[C@H](C)[C@@H](CN(C)Cc2ccccc2)Oc2c(NC(=O)Cc3ccccc3)cccc2C1=O	inactive
CNC(=S)N/N=C1\CC(c2ccccc2)Oc2ccccc21 (configuration not stated)	inactive
Cc1ccc(CNc2ccc(O)cc2)cc1	inactive
Cn1c(O)c(/C=N/NC(=O)c2cc3ccccc3cc2O)c2ccccc21	inactive
C/C(=N\NC(=S)NC1CCCCC1)c1cccs1	inactive
NC(=S)N/N=C/c1ccc(-c2cccc([N+](=O)[O-])c2)o1	20.6 µM (active)
Cc1ccc2cccc(SCC(=O)Nc3ccc(F)cc3)c2n1	inactive
O=C(Nc1ccc(Cl)cc1)/C(=C/c1cccc(O)c1)c1nc2ccccc2s1	inactive
COc1ccccc1N1CCN(C(=O)c2cc3ccccc3[nH]2)CC1	inactive
Cc1cc(C)n(-c2nc(NC(C)C)nc(NC(C)C)n2)n1	inactive
COc1cc(/C=N/Nc2ccc(F)cc2F)cc(OC)c1O	inactive
CCc1cc2c(SCC(=O)Nc3ccc(Cl)cn3)ncnc2s1	inactive
C=CCn1c(CCn2c3ccccc3c3ccccc32)n[nH]c1=S	inactive
CCOC(=O)C1=C(C)N(c2ccc(OC)cc2)C(=O)/C1=C\c1ccc(O)c(OCC)c1	inactive

Compound	Potency
C/C(=N\NC(=S)NC(C)C)c1ccc(Cl)s1	inactive
NC(=S)N/N=C1\CC(c2ccc3c(c2)OCCCO3)Oc2ccc(F)cc21 (configuration not stated)	11.6 µM (active)
CC(C)c1ccc(NC(=S)Nc2ccc3cn[nH]c3c2)cc1	inactive
Cc1ccc(C)c(-n2c(SCC(=O)O)nc3sc4c(c3c2=O)CCCC4)c1	23.1 µM (active)
COc1cc(/C(C)=N/NC(=S)NC(C)C)cc(OC)c1OC	18.4 µM (active)
CN(C)C(=S)Nc1nc2ccccc2s1	inactive
CC/C(=N\NC(=S)NC(C)C)c1ccc(OC)c(OC)c1	23.1 µM (active)
O=C(NCCN1CCOCC1)c1cc(Br)ccc1Cl	inactive
COc1ccc(C2CC(O)(c3ccccc3)Oc3cc(OC)c(OC)c(OC)c32)cc1 (configuration not stated)	inactive
N#C/C(=C\c1ccc(Cl)cc1)c1nc2ccccc2o1	inactive
C/C(=N\NC(=S)NC1CCCCC1)c1ccc(O)cc1	6.51 µM (active)
Oc1ccc(/C=N/NC(=S)NC2CC3CCC2C3)cc1 (configuration not stated)	inactive
C/C(Cl)=C\Cn1c(O)c(N=NC(N)=S)c2ccccc21	inactive
Cc1cc(C(=O)CN2C(=O)NC3(CCCc4ccccc43)C2=O)c(C)n1C (configuration not stated)	inactive
CCOc1ccc(/C(CCC(=O)O)=N/NC(=S)NCCc2ccccc2)cc1	inactive
Cc1cc(C)n(-c2nc(NC(C)(C)C)nc(NC(C)(C)C)n2)n1	inactive
CCC(=O)N1CCC2(CC1)Oc1ccc(Cl)cc1C(=O)C21CC(c2ccccc2)=NO1 (configuration not stated)	23.1 µM (active)
CCNc1nc(NC(C)CC)nc(ON=C(C)C)n1 (configuration not stated)	32.6 µM (active)
O=[N+]([O-])c1cc(Br)cc(C=Nc2ccc3c(c2)OCO3)c1O	inactive
